Measurements taken from PubChem BioAssay (Tox21).
A number with no mark means an inactive call. Results filed as inconclusive are left out. Where a call stands in place of a potency, no number is given. Active and inactive are the calls of the source. Unless noted, calls come from the whole dose curve; as a rule, active = well fitted curve in the direction sought with a large enough effect in the repeat runs; inconclusive = weak or mixed curves; inactive = no such curve, though single readings can be large; an effect the other way counts as inactive or inconclusive.

How the values were obtained:
[1] = A CellTox Green Cytotoxicity Assay to monitor cytotoxicity in HepG2 cells - 8 hour (AID 1224890); note: nearly all actives have a fitted effect of over 45% in size
Summary of the method: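 Continuous culture of HepG2 cells with a membrane-impermeant DNA dye; rising fluorescence marks dead cells. Compound exposure lasted up to 40 h at 37 C, with reads every 8 h from 0 h.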

[2] = qHTS assay to identify small molecule antagonists of the estrogen receptor alpha (ER-alpha) signaling pathway using the BG1 cell line in the presence of 0.1 nM 17-beta-estradiol - cell viability counter screen (AID 1259241); note: nearly all actives have a fitted effect of over 40% in size
Summary of the method: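 Viability in VM7Luc4E2 cells after 22 hr compound exposure under 0.1 nM 17beta-estradiol stimulation, by CellTiter-Fluor.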

[3] = qHTS assay to identify small molecule antagonists of the androgen receptor (AR) signaling pathway using the MDA cell line in the presence of 0.5 nM R1881 - cell viability counter screen (AID 1259242); note: nearly all actives have a fitted effect of over 45% in size
Summary of the method: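 Fluorescence from CellTiter-Fluor, which reports protease activity of live cells, was read 30 min after reagent addition to MDA-kb2 cells that had been incubated 16 hr with compound and 0.5 nM R1881.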

[4] = target: Androgen receptor (Homo sapiens) (UniProt P10275); test: qHTS assay to identify small molecule antagonists of the androgen receptor (AR) signaling pathway using the MDA cell line in the presence of 0.5 nM R1881 (AID 1259243); note: nearly all actives have a fitted effect of over 50% in size
Androgen receptor (Homo sapiens), sequence (P10275 whole entry, looked up): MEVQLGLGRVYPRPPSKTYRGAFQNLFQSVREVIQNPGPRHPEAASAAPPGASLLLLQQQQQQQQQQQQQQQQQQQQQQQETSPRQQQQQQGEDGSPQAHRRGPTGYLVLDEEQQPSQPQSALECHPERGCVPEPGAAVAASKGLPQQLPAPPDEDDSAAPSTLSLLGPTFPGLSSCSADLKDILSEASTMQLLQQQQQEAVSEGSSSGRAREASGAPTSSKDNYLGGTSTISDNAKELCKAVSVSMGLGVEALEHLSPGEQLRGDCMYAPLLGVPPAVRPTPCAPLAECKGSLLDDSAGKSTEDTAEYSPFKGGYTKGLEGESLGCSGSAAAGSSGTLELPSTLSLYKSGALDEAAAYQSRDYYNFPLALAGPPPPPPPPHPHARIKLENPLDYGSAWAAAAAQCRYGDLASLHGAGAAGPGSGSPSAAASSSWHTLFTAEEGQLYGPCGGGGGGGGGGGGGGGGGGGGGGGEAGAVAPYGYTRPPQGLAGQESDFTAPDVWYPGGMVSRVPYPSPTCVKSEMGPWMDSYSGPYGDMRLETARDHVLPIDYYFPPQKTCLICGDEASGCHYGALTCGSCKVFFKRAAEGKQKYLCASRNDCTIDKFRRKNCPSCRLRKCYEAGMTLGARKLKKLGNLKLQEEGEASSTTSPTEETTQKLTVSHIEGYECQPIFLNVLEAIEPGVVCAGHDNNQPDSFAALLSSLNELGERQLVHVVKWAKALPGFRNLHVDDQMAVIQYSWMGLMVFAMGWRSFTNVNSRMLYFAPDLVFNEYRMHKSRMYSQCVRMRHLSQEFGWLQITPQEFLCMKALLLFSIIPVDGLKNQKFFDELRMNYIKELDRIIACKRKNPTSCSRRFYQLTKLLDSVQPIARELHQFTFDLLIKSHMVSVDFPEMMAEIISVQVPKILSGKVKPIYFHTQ
Summary of the method: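 Inhibition of R1881 (0.5 nM final) induced reporter signal was measured in human MDA-kb2 cells; note the MMTV promoter also responds to GR. Exposure lasted 16 hr at 37C.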

[5] = qHTS assay to identify small molecule HDAC inhibitors (AID 1259364); note: nearly all actives have a fitted effect of over 45% in size; note: potency is the fitted concentration of half-maximal effect
Summary of the method: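 Endogenous HDAC class I/II activity was measured in wild-type HCT-116 cells by HDAC-Glo luminescence after 2 h compound treatment.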

[6] = qHTS assay to identify small molecule HDAC inhibitors - cell viability counter screen (AID 1259365); note: series mostly up to about 92 µM; nearly all actives have a fitted effect of over 50% in size
Summary of the method: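 Cytotoxicity was gauged in wild-type HCT-116 cells after a brief 2hr treatment with DMSO-dissolved compounds at 37C and 5% CO2, using CellTiter-Glo luminescence developed for 30min at room temperature.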

[7] = qHTS assay to identify small molecule antagonists of the sonic hedgehog signaling (Shh) pathway - cell viability counter screen (AID 1259367); note: nearly all actives have a fitted effect of over 55% in size
Summary of the method: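 Seed 3T3 Gli1-Luc cells at 2,000 per well; incubate 4 hr; add compound in DMSO, then conditioned medium; incubate at 37C with 5% CO2; add CellTiter-Fluor after 23 hr; read fluorescence 1 hr later.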

[8] = target: Estrogen receptor (Homo sapiens) (UniProt P03372); test: qHTS assay to identify small molecule antagonists of the estrogen receptor alpha (ER-alpha) signaling pathway using the BG1 cell line in the presence of 0.1 nM 17-beta-estradiol (AID 1259244); note: nearly all actives have a fitted effect of over 50% in size
Estrogen receptor (Homo sapiens), sequence (P03372 whole entry, looked up): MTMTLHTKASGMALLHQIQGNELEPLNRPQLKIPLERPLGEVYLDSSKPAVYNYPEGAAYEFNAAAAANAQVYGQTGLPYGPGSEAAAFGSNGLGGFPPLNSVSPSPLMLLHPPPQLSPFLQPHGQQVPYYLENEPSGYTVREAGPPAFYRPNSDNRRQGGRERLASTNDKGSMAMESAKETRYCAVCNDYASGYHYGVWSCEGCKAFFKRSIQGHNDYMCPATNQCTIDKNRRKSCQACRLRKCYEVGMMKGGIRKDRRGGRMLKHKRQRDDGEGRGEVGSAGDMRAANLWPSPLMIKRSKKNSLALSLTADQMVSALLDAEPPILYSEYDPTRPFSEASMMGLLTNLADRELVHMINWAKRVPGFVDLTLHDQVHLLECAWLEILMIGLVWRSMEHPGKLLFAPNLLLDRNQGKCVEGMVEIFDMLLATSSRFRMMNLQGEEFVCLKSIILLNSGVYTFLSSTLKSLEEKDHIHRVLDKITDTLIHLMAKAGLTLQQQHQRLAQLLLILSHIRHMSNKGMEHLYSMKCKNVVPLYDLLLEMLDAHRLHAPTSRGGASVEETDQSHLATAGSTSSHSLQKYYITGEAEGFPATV
Summary of the method: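 Quantitative high-throughput screen in VM7Luc4E2 cells: compound plus 0.1 nM E2 (final), 22 h, 37C, 5% CO2; ONE-Glo added, 30 min room temperature, luminescence measured.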

[9] = qHTS assay to identify small molecule agonists of the sonic hedgehog signaling (Shh) pathway - cell viability counter screen (AID 1259366); note: nearly all actives have a fitted effect of over 50% in size
Summary of the method: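 Stable Gli1-Luc NIH/3T3 clone, 2,000 cells/well. Compound exposure 24hr at 37C. Read-out: CellTiter-Fluor fluorescence.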

[10] = qHTS assay to identify small molecule phospholipidosis (PLD) inducers (AID 1259344; active = well fitted curve in the direction sought with a large enough effect; an effect the other way counts as inactive or inconclusive)
Summary of the method: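 Quantitative HTS in HepG2: compound plus LipidTOX Red dye for 24 h, paraformaldehyde fixation with Hoechst 33342, widefield high-content imaging; amiodarone as positive and DMSO as negative control.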

SMILES | Potency [1] | Potency [2] | Potency [3] | Potency [4] | Potency [5] | outcome [6] | Potency [7] | Potency [8] | Potency [9] | Potency [10]
CCCN(C1CCN(C(=O)C2CCNCC2)CC1)[C@@H]1CCc2ccc(OC)cc2C1 | inactive | inactive | inactive | inactive | inactive | inactive | inactive | – | – | –
CCCC1CCOC(C)S1 (centres undefined) | inactive | inactive | inactive | inactive | inactive | inactive | inactive | inactive | inactive | –
O=c1[nH][nH]c2ccccc12 | inactive | inactive | inactive | inactive | inactive | inactive | inactive | – | inactive | –
CC(C)(C)N | inactive | inactive | inactive | – | inactive | inactive | inactive | inactive | inactive | –
CC(C)C/C=C(\C=O)c1ccccc1 | inactive | inactive | inactive | – | inactive | inactive | – | inactive | – | –
O=S(=O)(O)c1cc(Cl)c(Cl)cc1Cl | inactive | inactive | inactive | inactive | inactive | inactive | inactive | inactive | inactive | –
Clc1cccc(C(c2ccc3nc[nH]c3c2)n2ccnc2)c1 (centres undefined) | inactive | inactive | inactive | inactive | inactive | inactive | inactive | inactive | inactive | inactive
CCC(C(=O)O)c1ccc(N2Cc3ccccc3C2=O)cc1 (centres undefined) | inactive | inactive | inactive | inactive | 2.66 µM (active) | inactive | inactive | inactive | inactive | –
CC(COc1ccccc1)NC(C)C(O)c1ccc(O)cc1 (centres undefined) | inactive | inactive | inactive | – | inactive | inactive | inactive | inactive | inactive | inactive
CCOCCn1c(N2CCCN(C)CC2)nc2ccccc21 | inactive | inactive | inactive | inactive | inactive | inactive | inactive | – | inactive | –
CC1=C(C)C(=O)C(C(CCCCCC(=O)O)c2ccccc2)=C(C)C1=O (centres undefined) | inactive | inactive | inactive | – | inactive | inactive | – | inactive | – | inactive
O=C(O)c1cccc(C(=O)O)c1C(=O)O | inactive | inactive | inactive | inactive | inactive | inactive | inactive | inactive | inactive | –
CNc1ccccc1 | inactive | inactive | inactive | – | inactive | inactive | inactive | inactive | inactive | –
CC(C)CCCCCOC(=O)CS | inactive | inactive | inactive | – | inactive | inactive | inactive | inactive | inactive | –
OCC(O)c1ccccc1 (centres undefined) | inactive | inactive | inactive | – | inactive | inactive | inactive | inactive | inactive | –
CC1(C)CC(=O)CC(C)(C)N1 | inactive | inactive | inactive | – | inactive | inactive | inactive | inactive | inactive | –
Nc1cccc2c(=O)[nH][nH]c(=O)c12 | inactive | inactive | inactive | – | inactive | inactive | inactive | inactive | inactive | –
C[C@@H](O)[C@H]1C(=O)N2C(C(=O)O)=C(S[C@@H]3CN[C@H](CNS(N)(=O)=O)C3)[C@H](C)[C@H]12 | inactive | inactive | inactive | – | inactive | inactive | inactive | inactive | inactive | –
COC(=O)Cc1cccc2ccccc12 | inactive | inactive | inactive | – | inactive | inactive | inactive | inactive | inactive | –
C1=COCCC1 | inactive | inactive | inactive | – | inactive | inactive | inactive | inactive | inactive | –
CCCC1CCCC(=O)O1 (centres undefined) | inactive | inactive | inactive | – | inactive | inactive | inactive | inactive | inactive | –
O=C(O)c1ccccc1-n1cc(C(=O)O)c(=O)c2cc(Nc3c(F)cc(F)cc3Cl)c(Cl)cc21 | inactive | inactive | inactive | – | inactive | inactive | inactive | inactive | inactive | –
O=C(Cl)c1ccc(F)c(Cl)c1 | inactive | inactive | inactive | – | inactive | inactive | inactive | inactive | inactive | –
CC(C)NC(=O)c1ccccc1N | inactive | inactive | inactive | – | inactive | inactive | inactive | inactive | inactive | –
Cc1c(Cl)cccc1Nc1ccccc1C(=O)O | inactive | inactive | inactive | – | inactive | inactive | inactive | inactive | inactive | –
CC(C)=CCCC(C)C=O (centres undefined) | inactive | inactive | inactive | – | inactive | inactive | inactive | inactive | inactive | –
CC(=O)Nc1cccc(N)c1 | inactive | inactive | inactive | – | inactive | inactive | inactive | inactive | inactive | –
